Compound activity deposited in PubChem BioAssay by National Center for Advancing Translational Sciences (NCATS).
GPT2 inhibitor: Primary qHTS assay for inhibitors of Glutamate pyruvate transaminase 2 (GPT2). 0.25% of 100,000 active. Alanine aminotransferase 2 (Homo sapiens), Q8TD30. AID 1671188, 2021. Recombinant GPT2, coupled pyruvate oxidase/HRP Amplex Red fluorescence. Potency, µM (top dose mostly 57.7 µM), inactives show top-dose activity change, negative = inhibition, most hits filed as inhibitors; also: nearly all actives have a fitted effect of over 60% in size
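GPT2 10ng/uL, a-KG 250uM, L-Ala 2mM, HEPES pH7.5 + 0.0001% Tween; 30 min RT. Then Amplex mix (PO/HRP/ThPP), 30 min RT dark, fluorescence. AOA 50uM used as positive control.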
NPR1 antag: Natriuretic polypeptide receptor (hNpr1) antagonism - Primary qHTS; Atrial natriuretic peptide receptor 1 (Homo sapiens), P16066; HEK293 hNpr1 GloSensor cGMP, ANP-stimulated luminescence; Potency, µM (highest dose often 46.3 µM), without a hit: top-dose activity change, negative = inhibition, actives largely listed as inhibitors; 1.6% of 76,000 active; AID 1347048, 2019; calls by dose curve; also: nearly all actives have a fitted effect of over 60% in size
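Compound pre-incubated 30 min at room temperature on GloSensor-loaded HEK293 cells stably carrying hNpr1 and the pGS-40F cGMP biosensor. Stimulation uses hNppA at 0.1 nM final; luminescence is taken at baseline and 20 min post-agonist.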
Luciferase inh: Firefly luciferase inhibition profiling of diverse chemical library using quantitative high-throughput screening; purified P. pyralis luciferase, luminescence, biochemical; Potency, µM (highest dose often 115 µM), actives largely listed as inhibitors; 2.5% of 76,000 active; Luciferin 4-monooxygenase (Photinus pyralis), P08659; AID 1347043, 2019; also: nearly all actives have a fitted effect of over 65% in size
Target sequence (P08659 whole entry, looked up): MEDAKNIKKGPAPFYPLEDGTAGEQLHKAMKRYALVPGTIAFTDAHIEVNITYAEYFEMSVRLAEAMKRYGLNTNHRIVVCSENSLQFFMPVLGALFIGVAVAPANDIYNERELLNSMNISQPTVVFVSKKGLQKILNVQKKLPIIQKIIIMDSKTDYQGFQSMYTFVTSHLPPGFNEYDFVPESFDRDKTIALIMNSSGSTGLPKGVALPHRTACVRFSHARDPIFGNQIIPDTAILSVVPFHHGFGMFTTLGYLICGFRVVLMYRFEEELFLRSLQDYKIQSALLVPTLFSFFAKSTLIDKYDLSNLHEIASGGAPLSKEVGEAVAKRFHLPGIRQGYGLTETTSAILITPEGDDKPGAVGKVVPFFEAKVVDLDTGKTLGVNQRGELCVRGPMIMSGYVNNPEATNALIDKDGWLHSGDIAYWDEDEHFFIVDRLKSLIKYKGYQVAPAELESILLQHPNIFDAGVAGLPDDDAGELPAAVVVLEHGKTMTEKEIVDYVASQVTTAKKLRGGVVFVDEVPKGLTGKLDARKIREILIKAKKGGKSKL
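Luminescence read by CCD imaging after purified firefly luciferase (10nM final) was added to substrate buffer holding 10uM D-luciferin and 10uM ATP, pH 7.5, pre-dosed with compound.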
HEK cytotox: Cytotoxic Profiling in HEK 293 Cell Line of Diverse Libraries Using Quantitative High-Throughput Screening; HEK 293 viability, ATP luminescence (CellTiter-Glo), 48-72 h; AID 1345083, 2018; 6.6% of 94,000 active; Potency, µM (highest dose often 115 µM), for inactives: at the highest dose activity change, negative = cytotoxicity, actives largely listed as inhibitors; also: nearly all actives have a fitted effect of over 60% in size
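qHTS cytotoxicity; HEK 293, 250 cells/well; compound pinned; 48 or 72 hr, 37 degree Celsius, 5% CO2, 95% humidity; CellTiter-Glo, 10 min RT; luminescence (ATP).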
NIH3T3 tox: Cytotoxic Profiling in NIH 3T3 Cell Line of Diverse Libraries Using Quantitative High-Throughput Screening | 4.3% of 94,000 active | NIH 3T3 viability, CellTiter-Glo ATP luminescence, 48-72 h | Potency, µM (titrated, usually from 96.7 µM), for the others: at the top dose activity change, negative = cytotoxicity, most hits filed as inhibitors; also: nearly all actives have a fitted effect of over 55% in size
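Cytotoxicity is measured as loss of cellular ATP: NIH 3T3 cells (400/well) are exposed to compound for 48 or 72 hr at 37 °C, then CellTiter-Glo luminescence is imaged after 10 min at room temperature.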
* hit, by the source's call; i = inactive; ? = inconclusive; nt = no result given; [ ] = dose if it differs, or a comment. A selection: hits, their analogues and other compounds. The true share with any hit is near 10%. Unless noted, calls follow the shape of the dose curve; as a rule, active = well fitted curve in the direction sought with a large enough effect; inconclusive = small, poorly fitted or top-dose-only effect, or another doubt; inactive = no such curve, though single readings can be large; an effect the other way counts as inactive or inconclusive. % is scaled to controls: 0 for no effect and ±100 for the full control effect; potency is read from the fitted curve at half-maximal effect.

SMILES	GPT2 inhibitor	NPR1 antag	Luciferase inh	HEK cytotox	NIH3T3 tox
c1ccc(-c2noc(-c3ccccc3OC3CNC3)n2)cc1	-5%	?	22µM*	?	28µM*
O=C(c1ccccc1OCC1CCCN(CC2=Cc3ccccc3OC2)C1)N1CCCCC1 (stereo not drawn)	2%	-17%	i	?	?
CCc1ccc(CN2CCCC(CO)(Cc3ccc(F)cc3F)C2)cc1 (stereo not drawn)	-5%	-1%	i	?	79µM*
CN(Cc1ccccc1C(F)(F)F)C(=O)c1ccccc1Cl	i	0%[70.6 µM]	i	?	-30%[138 µM]
O=C(Nc1ccc2c(N3CCCC3)ncnc2c1)c1cc(F)ccc1F	-18%	-16%	i	?	?
CC1(CNc2ccccc2)COc2ccc(C(=O)NCc3cccs3)cc2N1 (stereo not drawn)	-10%[88.5 µM]	-2%[70.6 µM]	i	100µM*	?
COc1ccc2nc(C[C@@H]3C[C@@H](C(C)C)[C@H](CNC(=O)CCCC(=O)O)C=C3C)[nH]c2c1	-12%	-2%	i	0%	3%
CC(C)CCN1CCC2(CC1)CC(=O)N(c1ccccc1)c1ccccc1O2	-4%	?	i	45µM*	?
CCOCCN1C(=O)COC[C@@H]1[C@H](O)c1ccc(NC(=O)COc2ccccc2)cc1	4%[88.5 µM]	0%[70.6 µM]	i	-27%[172 µM]	-20%[138 µM]
Cc1ccc(-c2ccccc2CN)cc1Cl	i	nt	nt	35µM*	35µM*
COc1ccc(Cl)cc1S(=O)(=O)N1CCC(OC2CCN(C)CC2)CC1	-10%	0%	i	?	-26%
COCC(=O)NC[C@@H]1C=C(C)[C@H](Cc2nc3ccc(Cl)cc3[nH]2)C[C@H]1C(C)C	2%[88.5 µM]	1%[70.6 µM]	i	?	71µM*
CN(Cc1ccc2nsnc2c1)Cc1nc(Cc2cccc(C(F)(F)F)c2)no1	i	-1%	i	?	?
CC1=C[C@@H](CNS(=O)(=O)c2ccc(C#N)cc2)[C@H](C(C)C)C[C@H]1Cc1nnc(-c2ccncc2)o1	-6%	-19%	i	?	?
CCC[C@@H]1C[C@@H](C(=O)N[C@H](C(C)Cl)[C@H]2O[C@H](SC)[C@H](O)[C@@H](O)[C@H]2O)N(C)C1 (stereo partly drawn)	-10%	nt	nt	nt	nt
COCc1nc(-c2ccc(OC3CN(C(=O)c4ccc(OC)cc4)C3)cc2)no1	5%	1.4µM*	i	?	?
COc1cc(OC)cc(-c2onc(C)c2C(=O)NCCC(c2ccccc2)c2ccccc2)c1	-1%	-3%	i	40µM*	?
O=C([C@H]1CCCN1C(=O)c1ccccc1)N1CCC(N2CCOC2=O)CC1	i	nt	nt	i	3%
COCCNC(=O)c1cc(-c2cccc(C(F)(F)F)c2)c2nncn2n1	4%	nt	nt	3%	-12%
Cc1ccccc1NC(=O)c1cnc2c(c1)N(C(=O)CCc1ccccc1)CCC2	-12%[88.5 µM]	?	i	100µM*	-21%[138 µM]
COc1ccccc1Nc1cnc2ccc(-c3ccc(F)cc3)nn12	4%[88.5 µM]	-10%[70.6 µM]	i	71µM*	?
COc1ccc(-c2noc(-c3ncn4c3COC(c3ccc(F)cc3)C4)n2)c(OC)c1 (stereo not drawn)	4%	2%	i	35µM*	32µM*
COCCCN1CC2(CCN(C(=O)c3nn(C)c4ccccc34)CC2)CC1=O	?	7%	i	-9%	-14%
CC(C)c1ccc(CC(=O)N2CCCc3ncc(C(=O)Nc4ccn(C)n4)cc32)cc1	-6%[88.5 µM]	-2%[70.6 µM]	i	89µM*	?
COc1ccc(CN2CCC3(CC2)C(=O)NCN3Cc2ccc(Cl)cc2)cc1	4%	-11%	i	40µM*	?
SMILES	GPT2 inhibitor	NPR1 antag	Luciferase inh	HEK cytotox	NIH3T3 tox
COc1ccc(NC(=O)N2CCc3c(C(=O)NCCCN(C)C)cccc32)cc1	-3%	-1%	35µM*	-7%	-5%
CC(C)NC(=O)c1ccccc1OCC1CCCN(Cc2nccs2)C1 (stereo not drawn)	i	-7%	i	?	?
CC(=O)NC1(C)CCN(Cc2ccccc2-c2ccc3ccccc3c2)C1 (stereo not drawn)	3%[88.5 µM]	-17%[70.6 µM]	i	?	79µM*
COc1ccc(-c2nc3cc(C)ccc3cc2CN2CCCC(C(N)=O)C2)cc1 (stereo not drawn)	-8%	1%	i	?	?
CCn1cc(S(=O)(=O)N2CC(c3nc(CCN(C)C(=O)C4CC4)no3)C2)cn1	4%	nt	nt	-1%	-4%
O=C1COCCN1C1CCN(Cc2cccc3ccccc23)CC1	i	nt	nt	-13%	-6%
Cc1csc(NC(=O)c2nc3c(o2)CCN(Cc2c(C)noc2C)CC3)n1	-7%[88.5 µM]	-1%[70.6 µM]	63µM*	-26%[172 µM]	50µM*
Cc1cc(F)ccc1OC1CN(Cc2cccnc2)C1	i	-1%[70.6 µM]	i	?	-25%[138 µM]
O=C1NCc2ccccc2CC12CCCN(Cc1ccccc1)C2 (stereo not drawn)	i	nt	nt	-26%	-21%
O=[N+]([O-])c1cccc(-c2noc([C@@H]3Cc4nc[nH]c4CN3Cc3cccs3)n2)c1	2%[88.5 µM]	?	i	?	79µM*
CCOC(=O)c1ccc(NC(=O)Cn2ccn3nc4c(c3c2=O)CCCCC4)cc1	i	-4%	i	45µM*	?
CO[C@@](C(=O)N1CCOC[C@H]1c1ncc(-c2ccccc2)[nH]1)(c1ccccc1)C(F)(F)F	2%	-26%	i	?	45µM*
CC1(COc2cccnc2)COc2ccc(C(=O)Nc3cccc(Cl)c3)cc2N1 (stereo not drawn)	?	28µM*	?	22µM*	?
O=C(C1CC1)N1CCC2(CC1)CC(Cc1nc(-c3ccncc3)no1)CCO2 (stereo not drawn)	1%	?	i	45µM*	?
C#CCN(C)C(=O)C[C@@H]1c2nc(NC(=O)CCCCC)sc2C[C@@H]2[C@](C)(CO)[C@H](O)CC[C@]21C	1%	-4%	i	-12%	-6%
O=C(NCC(c1cccnc1)N1CCCCC1)c1cn2c(n1)CNCC2 (stereo not drawn)	i	-2%	i	0%	i
CC(=O)N1CC(N2C(=O)c3c(c(C)nn3-c3ccccc3)C2C2CC2)C1 (stereo not drawn)	nt	nt	nt	4%[172 µM]	?
